Out of some 48,000 compounds screened, about 13,000 (27%) showed an effect of 50% or more. This is one part of the list.
System: Wolbachia pipientis
Test: Anti-Wolbachia Cell-Based Screen
Format: functional
Parameters: scale not given: in the data most compounds retested in dose-response had high values
Settings: 5 µM

Which “Percent Effect” value does the source give for `COc1ccc(CCC2CCCN(C(=O)CCc3cc(O)no3)C2)cc1` (configuration not stated) here?
Its value is 6.592%.

`N#Cc1ccccc1CNC(C(=O)N1CCOCC1)c1ccccc1` (configuration not stated) was tested. Which “Percent Effect” value did it give?
The value was -7.429%.

With `O=C1N[C@@H]2CCN(C(=O)N3CCOCC3)[C@@H]2C(=O)N1Cc1ccccc1` as the molecule, how does the “Percent Effect” value read?
The value was 7.346%.

How did the “Percent Effect” value turn out when `COc1ccc(-c2ccc(C3CNCCO3)nc2)cc1.Cl` (configuration not stated) was run?
The value was 122.1%.

`Cc1cc(-c2cccc(-c3ccn(CCCO)n3)c2)nc(N(C)C)n1` was tested. Which “Percent Effect” value did it give?
The value was 105.4%.

For `CCN(Cc1ccc2c(c1)OCO2)C(=O)c1ccc(=O)n(C)c1`, which “Percent Effect” value is on record?
The value was -0.5548%.

How did the “Percent Effect” value turn out when `O=C1C(Nc2ncccn2)CCN1c1ccccc1OC(F)F` (configuration not stated) was run?
The value was -3.338%.

Which “Percent Effect” value does the source give for `c1ccc2oc(CCCN3CCOC(Cn4cncn4)C3)nc2c1` (configuration not stated) here?
The value was 115.2%.

With `CN(C)Cc1ccccc1NC(=O)c1ccc(C#N)cc1` as the molecule, how does the “Percent Effect” value read?
Its value is 4.666%.

For `CC(C)c1nc(CNc2ccc(CCO)cc2)cs1`, which “Percent Effect” value is on record?
The value was -6.765%.

`Cc1cc(NC(=O)CN2CCN(c3nccs3)C(C)C2)on1` (configuration not stated) was tested. Which “Percent Effect” value did it give?
The value was 108.7%.

How did the “Percent Effect” value turn out when `NC(=O)C1CCN(CC(=O)NCCn2cc(Cl)cn2)CC1` was run?
Its value is -2.539%.

Which “Percent Effect” value does the source give for `COCCNC(=O)[C@H]1CC[C@@H]2[C@@H](CCN2S(C)(=O)=O)O1` here?
Its value is -5.573%.

Which “Percent Effect” value does the source give for `CN(C)c1ccc(CNC(=O)NCCc2ccccn2)cn1` here?
The value was 91.3%.

How did the “Percent Effect” value turn out when `Cc1nn(C)c(Oc2cccc(F)c2)c1NC(=O)C1CCOCC1` was run?
The value was 12.99%.

For `CC(=O)N1CCC(NC(=O)c2cc(Cl)ccc2-n2cnnn2)CC1`, which “Percent Effect” value is on record?
Its value is 22.58%.

Which “Percent Effect” value does the source give for `C1CC(c2noc(C3CC3)n2)CN(Cc2noc(C3CC3)n2)C1` (configuration not stated) here?
The value was 0.1706%.

Which “Percent Effect” value does the source give for `O=C(CN1CCS(=O)(=O)CC1)NC1CCCOc2ccccc21` (configuration not stated) here?
The value was 0.4653%.

With `CN(Cc1ccccc1)C(=O)CN1CCCC1c1cnn(C)c1` (configuration not stated) as the molecule, how does the “Percent Effect” value read?
The value was -36.94%.

Which “Percent Effect” value does the source give for `C[C@]1(O)CN(Cc2cccc(C(=O)O)c2)CC[C@@H]1Oc1cccc(F)c1` here?
Its value is 113.2%.

Which “Percent Effect” value does the source give for `CC(C)(CNC(=O)Nc1ccc(S(=O)(=O)C(F)F)cc1)N1CCOCC1` here?
Its value is 14.64%.

How did the “Percent Effect” value turn out when `CC(=O)NC[C@H]1OC[C@@H](NC2CCC(F)(F)CC2)[C@@H]1O` was run?
Its value is -10%.

`O=C(Cc1cccs1)NCC1(O)CCSC1` (configuration not stated) was tested. Which “Percent Effect” value did it give?
Its value is 0.8903%.

With `COCCn1cc(NCc2cn(C)nc2-c2ccncc2)cn1` as the molecule, how does the “Percent Effect” value read?
The value was 0.5012%.

`CNc1cc(C)nc(N2Cc3cnn(Cc4ccc(F)cc4)c3C2)n1` was tested. Which “Percent Effect” value did it give?
The value was 67.48%.

How did the “Percent Effect” value turn out when `CCCS(=O)(=O)N1CCN(c2cc(-n3cccc3)nc(C)n2)CC1` was run?
Its value is 64.17%.

Which “Percent Effect” value does the source give for `CN(C)C(=O)N1CC2(CCOCC2)c2cc(NS(=O)(=O)C3CC3)ccc21` here?
The value was -3.56%.

Which “Percent Effect” value does the source give for `CSC(C)C(=O)NCCC(=O)N1CCN(c2ccccn2)CC1` (configuration not stated) here?
Its value is 112.5%.

Which “Percent Effect” value does the source give for `CCNC(c1ccc(OC)cc1)c1cccnc1` (configuration not stated) here?
Its value is -6.571%.

Which “Percent Effect” value does the source give for `CC(C)(C)C(=O)N1CCC(COCc2ccccc2)C1` (configuration not stated) here?
Its value is 14.31%.

How did the “Percent Effect” value turn out when `COc1c(C2CCCN2CCOc2ccccc2C#N)c(C)nn1C` (configuration not stated) was run?
Its value is -6.58%.

`CC(C)NC(=O)N1C[C@H]2C[C@H](C(=O)N3CCCC3)[C@@H](C1)O2` was tested. Which “Percent Effect” value did it give?
The value was -51.72%.

How did the “Percent Effect” value turn out when `CS(=O)(=O)NCCC1CN(Cc2ccccc2F)CCO1` (configuration not stated) was run?
The value was -13.1%.

With `Cc1nc(C)c(C)c(N2C[C@@H](CN3CCCN(C)CC3)[C@@H](CO)C2)n1` as the molecule, how does the “Percent Effect” value read?
The value was 1.463%.

How did the “Percent Effect” value turn out when `CN1CC(NC(=O)Cc2csc(C(C)(C)C)n2)CCC1=O` (configuration not stated) was run?
Its value is -3.161%.

With `O=C(O)C(F)(F)F.O=C1CC[C@]2(CC[C@@H](NCc3ccoc3)CC2)N1` as the molecule, how does the “Percent Effect” value read?
Its value is -19.54%.

How did the “Percent Effect” value turn out when `CCC(NC(=O)c1nn(C)cc1C(=O)O)c1ccccc1` (configuration not stated) was run?
The value was 82.78%.

With `CC(NC(=O)NCC1(c2ccc(F)cc2)CCC1)c1nncn1C` (configuration not stated) as the molecule, how does the “Percent Effect” value read?
Its value is -3.695%.

Which “Percent Effect” value does the source give for `Cc1cnn(CC(C)NCc2c(C)nn(Cc3ccccc3)c2C)c1` (configuration not stated) here?
Its value is -7.761%.

With `CCN(CC)CC(=O)Nc1ccc(-n2ccc(C(N)=O)n2)cc1` as the molecule, how does the “Percent Effect” value read?
Its value is -9.684%.

`COCCc1ncc(CN2C[C@H](C3CC3)[C@@H](N)C2)cn1` was tested. Which “Percent Effect” value did it give?
Its value is -19.64%.

For `Cc1oncc1C(=O)N1CC[C@H]2CO[C@H](CN3CCCC3)[C@H]2C1`, which “Percent Effect” value is on record?
Its value is 2.112%.

With `COc1ccc(F)cc1C(C(=O)O)N1CCCN(C2CCCC2)CC1` (configuration not stated) as the molecule, how does the “Percent Effect” value read?
Its value is 11.4%.

For `CS(=O)(=O)Cc1nc(CN2CCc3ccccc3CC2)cs1`, which “Percent Effect” value is on record?
The value was 14.86%.

`CSCc1nc(CNC(=O)c2cnn(C(C)C)c2)cs1` was tested. Which “Percent Effect” value did it give?
Its value is -8.764%.

For `Cc1ncnc2c1CCN(Cc1ccccn1)CC2.O=C(O)C(F)(F)F.O=C(O)C(F)(F)F`, which “Percent Effect” value is on record?
Its value is -3.635%.

How did the “Percent Effect” value turn out when `Cc1nc(CN2C(=O)CC[C@@H]3[C@H]2CCN3C(=O)C2CCOCC2)cs1` was run?
Its value is -12.01%.

How did the “Percent Effect” value turn out when `COC(=O)c1ccoc1CN(C1CC1)C1CCS(=O)(=O)C1` (configuration not stated) was run?
The value was 104.7%.

Which “Percent Effect” value does the source give for `CN(CCOc1cccc(Cl)c1)Cc1nnc(C(C)(C)C)o1` here?
Its value is -19.16%.

With `O=C(NCc1cc(O)ncn1)C1COc2ccccc2C1` (configuration not stated) as the molecule, how does the “Percent Effect” value read?
Its value is -5.183%.

For `CCc1nc(NCCCOC)c2c(n1)c(C)nn2C`, which “Percent Effect” value is on record?
Its value is 12.69%.

How did the “Percent Effect” value turn out when `CN1CCCc2cc(CNC(=O)c3cccnc3O)ccc21` was run?
The value was 90.33%.

Which “Percent Effect” value does the source give for `CCn1nc(C)c2ncnc(NCC(=O)N3CCOCC3)c21` here?
Its value is 4.727%.

How did the “Percent Effect” value turn out when `COCCN(C)CC(=O)N1C[C@@H](NC(C)=O)[C@H](c2ccc(OC)cc2)C1` was run?
Its value is 3.177%.

With `O=C(N1CCC(Oc2ccncc2)CC1)C1(c2ccc(F)cc2)CC1` as the molecule, how does the “Percent Effect” value read?
Its value is 4.458%.

For `Cc1cc(C)c2c(N3CCN(C(=O)N(C)C)CC3)ncnc2n1`, which “Percent Effect” value is on record?
The value was 111.7%.

With `CN(C)C(C(=O)N1CCN(S(N)(=O)=O)CC1)c1ccccc1F` (configuration not stated) as the molecule, how does the “Percent Effect” value read?
Its value is -29.81%.

For `O=C(COC[C@@]12CCC[C@@H]1CN(C1CCC1)C2)N1CCCC1.O=C(O)C(F)(F)F`, which “Percent Effect” value is on record?
The value was 106.1%.

Which “Percent Effect” value does the source give for `CS(=O)(=O)NC[C@]12COC[C@H]1CN(C(=O)N1CCCC1)C2` here?
Its value is 88.05%.

How did the “Percent Effect” value turn out when `Cc1ccc(CNC(=O)c2c[nH]nc2NC(=O)C2CCC2)cc1` was run?
Its value is 4.147%.

How did the “Percent Effect” value turn out when `Cc1nccnc1N1C[C@H]2CN(C3CCOCC3)C[C@@]2(C(=O)O)C1` was run?
The value was -7.502%.

`CN(C)CCn1ccnc1C1CCCN(c2nccc3ccccc23)C1` (configuration not stated) was tested. Which “Percent Effect” value did it give?
Its value is -1.132%.

`Cc1cccc(CO[C@H]2CN(c3nnc(C)s3)[C@@H]3CCCO[C@H]23)n1.O=C(O)C(F)(F)F.O=C(O)C(F)(F)F` was tested. Which “Percent Effect” value did it give?
Its value is -4.881%.

How did the “Percent Effect” value turn out when `CNS(=O)(=O)CCn1cc(-c2ccc(NC(C)=O)cc2)nn1` was run?
The value was -17.97%.

How did the “Percent Effect” value turn out when `CC1CN(C(=O)CN(Cc2ccccc2Cl)C2CCCC2)CCO1` (configuration not stated) was run?
Its value is 167.1%.

Which “Percent Effect” value does the source give for `O=C(NC[C@H]1OC[C@@H](N(CC2CC2)CC2CC2)[C@@H]1O)Nc1ccccc1` here?
The value was -9.212%.

Which “Percent Effect” value does the source give for `CCn1ncnc1C(C)NC(=O)C1CCN(C(C)C)CC1` (configuration not stated) here?
The value was -6.672%.
